Assay results: PubChem BioAssay (NCI)
Compounds without any hit were thinned out: in the full panel of roughly 79,000, 15% have a hit. Activity calls are given as the source filed them. No stated cut-off is given here; in the data, active means growth inhibition above about 70%; inactive means the rest.

Assays:
[1] = NCI Yeast Anticancer Drug Screen. Data for the wt2 strain (AID 169);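 further: 0% = growth of vehicle-treated yeast cultures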; details: S. cerevisiae wt2 strain growth inhibition, active compounds read high
Method in brief: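 This strain belongs to a panel of yeast strains with defined genetic alterations in DNA damage repair or cell cycle control. Compounds are applied, and growth inhibition is measured against vehicle-treated cultures.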

[2] = NCI Yeast Anticancer Drug Screen. Data for the sgs1 strain (AID 173);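 further: 0% = growth of vehicle-only control cultures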; details: S. cerevisiae sgs1 mutant, active compounds read high
Method in brief: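 Growth of a yeast strain bearing a defined genetic alteration is measured after compound treatment. Inhibition is expressed relative to vehicle-only controls.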

[3] = NCI Yeast Anticancer Drug Screen. Data for the mlh1 rad18 strain (AID 175); details: S. cerevisiae mlh1 rad18 strain growth inhibition, active compounds read high
Method in brief: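 Read-out is yeast growth inhibition, calculated against vehicle-only controls. The compound was applied to a strain engineered with DNA damage repair alterations.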

[4] = NCI Yeast Anticancer Drug Screen. Data for the rad18 strain (AID 177); details: S. cerevisiae rad18 mutant growth inhibition, active compounds read high
Method in brief: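 Growth of the mutant yeast strain after compound exposure, normalised to vehicle-only cultures.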

[5] = NCI Yeast Anticancer Drug Screen. Data for the rad52 strain (AID 147);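 further: 0% = growth of vehicle-treated control cultures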; details: S. cerevisiae rad52 mutant growth inhibition, active compounds read high
Method in brief: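 Compounds are applied to a genetically defined yeast strain lacking normal DNA damage repair, and inhibition of growth is expressed relative to cultures given vehicle only.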

[6] = NCI Yeast Anticancer Drug Screen. Data for the wt1 strain (AID 149);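 further: 0% = growth of vehicle-treated wt1 cultures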; details: S. cerevisiae wt1 strain (SPY 50644) growth inhibition, active compounds read high
Method in brief: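 wt1 yeast, compound-treated; % growth inhibition vs vehicle control.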

[7] = NCI Yeast Anticancer Drug Screen. Data for the rad50EPP+ strain (AID 151);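 further: 0% = growth of vehicle-treated control cultures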; details: S. cerevisiae rad50 mutant strain, active compounds read high
Method in brief: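 Compounds were applied to the rad50EPP+ yeast strain, which bears a defined DNA repair alteration, and growth inhibition was determined relative to vehicle-treated cultures.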

[8] = NCI Yeast Anticancer Drug Screen. Data for the mgt1 strain (AID 153); details: S. cerevisiae mgt1 mutant growth inhibition, active compounds read high
Method in brief: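 Strain: mgt1 yeast, one of a set carrying defined DNA damage repair or cell cycle control alterations. Compound-treated growth compared with vehicle.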

[9] = NCI Yeast Anticancer Drug Screen. Data for the rad50 strain (AID 155);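 further: 0% = growth of vehicle-only cultures of the same strain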; details: S. cerevisiae rad50 strain growth inhibition, active compounds read high
Method in brief: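 Genetically altered yeast (DNA repair pathway); compound treatment; growth inhibition vs vehicle ctrl.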

[10] = NCI Yeast Anticancer Drug Screen. Data for the rad14 strain (AID 159);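 further: 0% = growth of vehicle-treated control cultures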; details: S. cerevisiae rad14 strain growth inhibition, active compounds read high
Method in brief: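 Test compounds were applied to a repair-deficient yeast strain. Its growth was then compared with that of cultures given vehicle alone, and inhibition was expressed relative to those controls.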

[11] = NCI Yeast Anticancer Drug Screen. Data for the sgs1 mgt1 strain (AID 161);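 further: 0% = growth of cultures given vehicle only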; details: S. cerevisiae sgs1 mgt1 strain, active compounds read high
Method in brief: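 Read-out: growth inhibition vs vehicle controls. Cells: mutant yeast strain deficient in DNA damage repair.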

[12] = NCI Yeast Anticancer Drug Screen. Data for the CLN2oe strain (AID 163);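 further: 0% = growth of vehicle-only control cultures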; details: S. cerevisiae CLN2oe strain, active compounds read high
Method in brief: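 Growth of a genetically modified yeast strain is measured after compound exposure and compared with cultures given vehicle alone.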

[13] = NCI Yeast Anticancer Drug Screen. Data for the cln2 rad14 strain (AID 165);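 further: 0% = growth equal to vehicle treated cultures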; details: S. cerevisiae cln2 rad14 strain, active compounds read high
Method in brief: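 Compounds are applied to the cln2 rad14 yeast strain, and growth is then compared with that of vehicle-treated cultures to give inhibition.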

[14] = NCI Yeast Anticancer Drug Screen. Data for the bub3 strain (AID 167); details: S. cerevisiae bub3 mutant strain, active compounds read high
Method in brief: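 Yeast carrying a defined mutation is treated with each compound, and growth is compared with that of vehicle-exposed cells to give inhibition.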

[15] = NCI Yeast Anticancer Drug Screen. Data for the mlh1 strain (AID 171);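 further: 0% = growth of vehicle-treated control cultures of the same strain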; details: S. cerevisiae mlh1 strain growth inhibition, active compounds read high
Method in brief: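 Growth of the mutant yeast strain after compound exposure, expressed as inhibition relative to vehicle-only controls.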

[16] = NCI Yeast Anticancer Drug Screen. Data for the mec2-1 strain (AID 157); details: S. cerevisiae mec2-1 strain, active compounds read high
Method in brief: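 Strain: mec2-1 (DNA repair/cell cycle alteration). Compound exposure, then growth measured; inhibition expressed relative to vehicle.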

[17] = at 5.0 µM (retest, dose inferred, filed as 0.5)
[18] = at 50.0 µM (retest, dose inferred, filed as 5.0)

Measured: growth inhibition

Cc1cccc(C)c1NC(=O)C(C#N)C1=C(Cl)C(=O)c2ccccc2C1=O (stereo unspecified)
active: [1]; at 11.0 µM 98% | [1]; at 33.0 µM 98% | [1]; at 100.0 µM 98% | [2]; at 11.0 µM 97% | [2]; at 33.0 µM 98% | [2]; at 100.0 µM 97% | [3]; [17] 98% | [3]; [18] 98% | [3]; at 50.0 µM 91.7% | [4]; at 11.0 µM 92% | [4]; at 33.0 µM 97% | [4]; at 100.0 µM 96%
inactive: [1]; at 1.2 µM -22% | [1]; at 3.7 µM 35% | [2]; at 1.2 µM 8% | [2]; at 3.7 µM 45% | [4]; at 1.2 µM -32% | [4]; at 3.7 µM -1%

O=C(NCCCCN(CCCNC(=O)C(F)(F)F)Cc1ccccc1)C(F)(F)F
inactive: [5]; at 1.2 µM 30% | [5]; at 3.7 µM 36% | [5]; at 11.0 µM 31% | [5]; at 33.0 µM 33% | [5]; at 100.0 µM 35% | [6]; at 1.2 µM 5% | [6]; at 3.7 µM 9% | [6]; at 11.0 µM 4% | [6]; at 33.0 µM 6% | [6]; at 100.0 µM -10% | [7]; at 1.2 µM 5% | [7]; at 3.7 µM -6% | [7]; at 11.0 µM 4% | [7]; at 33.0 µM -2% | [7]; at 100.0 µM -18% | [8]; at 1.2 µM 22% | [8]; at 3.7 µM 33% | [8]; at 11.0 µM 32% | [8]; at 33.0 µM 26% | [8]; at 100.0 µM 7% | [9]; at 1.2 µM 32% | [9]; at 3.7 µM 33% | [9]; [17] 39% | [9]; at 11.0 µM 40% | [9]; at 33.0 µM 33% | [9]; at 50.0 µM -5.5% | [9]; at 100.0 µM 27% | [10]; at 1.2 µM 16% | [10]; at 3.7 µM 16% | [10]; at 11.0 µM 15% | [10]; at 33.0 µM 11% | [10]; at 100.0 µM -10% | [11]; [17] -19% | [11]; [18] -11% | [11]; at 50.0 µM -5.75% | [12]; at 1.2 µM 13% | [12]; at 3.7 µM 3% | [12]; at 11.0 µM 6% | [12]; at 33.0 µM 12% | [12]; at 100.0 µM -3% | [13]; [17] 14% | [13]; [18] 8% | [13]; at 50.0 µM 26.9% | [14]; at 1.2 µM 11% | [14]; at 3.7 µM 0% | [14]; [17] 7% | [14]; at 11.0 µM 0% | [14]; at 33.0 µM -7% | [14]; [18] 0% | [14]; at 50.0 µM -14% | [14]; at 100.0 µM 0% | [1]; at 1.2 µM -4% | [1]; at 3.7 µM -6% | [1]; at 11.0 µM 2% | [1]; at 33.0 µM -12% | [1]; at 100.0 µM -12% | [15]; at 1.2 µM 22% | [15]; at 3.7 µM 33% | [15]; at 11.0 µM 32% | [15]; at 33.0 µM 26% | [15]; at 100.0 µM 7% | [2]; at 1.2 µM 40% | [2]; at 3.7 µM 41% | [2]; at 11.0 µM 44% | [2]; at 33.0 µM 15% | [2]; at 100.0 µM 36% | [3]; [17] 19% | [3]; [18] 24% | [3]; at 50.0 µM -63% | [4]; at 1.2 µM 13% | [4]; at 3.7 µM 12% | [4]; at 11.0 µM 21% | [4]; at 33.0 µM 14% | [4]; at 100.0 µM -7%
active: [9]; [18] 90%

CCN(CC)CCNc1ccc(C)c2sc3ccc(O)cc3c(=O)c12
active: [5]; at 3.7 µM 89% | [5]; at 11.0 µM 94% | [5]; at 33.0 µM 98% | [5]; at 100.0 µM 99% | [6]; at 33.0 µM 79% | [6]; at 100.0 µM 99% | [8]; at 33.0 µM 89% | [8]; at 100.0 µM 99% | [9]; at 1.2 µM 72% | [9]; at 3.7 µM 94% | [9]; at 11.0 µM 96% | [9]; at 33.0 µM 98% | [9]; [18] 98% | [9]; at 50.0 µM 90.3% | [9]; at 100.0 µM 99% | [16]; at 33.0 µM 91% | [16]; [18] 98% | [16]; at 50.0 µM 92% | [16]; at 100.0 µM 99% | [10]; at 33.0 µM 93% | [10]; at 100.0 µM 99% | [11]; [18] 99% | [11]; at 50.0 µM 91.7% | [12]; at 33.0 µM 94% | [12]; at 100.0 µM 99% | [13]; [18] 98% | [13]; at 50.0 µM 90.9% | [14]; at 33.0 µM 91% | [14]; [18] 99% | [14]; at 50.0 µM 91.2% | [14]; at 100.0 µM 99% | [1]; at 33.0 µM 98% | [1]; at 100.0 µM 98% | [15]; at 33.0 µM 86% | [15]; at 100.0 µM 99% | [2]; at 33.0 µM 97% | [2]; at 100.0 µM 99% | [3]; [18] 99% | [3]; at 50.0 µM 91% | [4]; at 33.0 µM 97% | [4]; at 100.0 µM 99%
inactive: [5]; at 1.2 µM 60% | [6]; at 1.2 µM -7% | [6]; at 3.7 µM -10% | [6]; at 11.0 µM 8% | [8]; at 1.2 µM 7% | [8]; at 3.7 µM 27% | [8]; at 11.0 µM 23% | [9]; [17] 52% | [16]; at 1.2 µM -1% | [16]; at 3.7 µM 17% | [16]; [17] 4% | [16]; at 11.0 µM 36% | [10]; at 1.2 µM 23% | [10]; at 3.7 µM 29% | [10]; at 11.0 µM 34% | [11]; [17] 9% | [12]; at 1.2 µM 39% | [12]; at 3.7 µM 33% | [12]; at 11.0 µM 39% | [13]; [17] 12% | [14]; at 1.2 µM -1% | [14]; at 3.7 µM 10% | [14]; [17] -1% | [14]; at 11.0 µM 16% | [1]; at 1.2 µM -20% | [1]; at 3.7 µM -18% | [1]; at 11.0 µM -17% | [15]; at 1.2 µM 45% | [15]; at 3.7 µM 43% | [15]; at 11.0 µM 29% | [2]; at 1.2 µM 23% | [2]; at 3.7 µM 32% | [2]; at 11.0 µM 43% | [3]; [17] 12% | [4]; at 1.2 µM 6% | [4]; at 3.7 µM 5% | [4]; at 11.0 µM 12%
